Results from the supplement of paper PMC10981050.
Several values for one entry are separate records, joined by “and”; a condition that tells them apart may be missing. Equal entries are not always repeated. Structures can show the parent of a compound that is named as a salt.

What was measured:
Assay in all cases: cell viability relative to vehicle control; higher = less cytotoxic
Conditions in all cases: 10 µM
[1] = tested on: K562
In short: (§1)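 CRISPR-edited mutant clones and isogenic wild-type clones from four leukaemia lines were screened against Selleck bioactive, kinase and epigenetic probe libraries, with identity-inconsistent compounds excluded. Each compound was acoustically dispensed at a single 10 µM dose into 384-well plates holding 2000 cells in 50 µL medium per well. After 48 h the supernatant was removed and CellTiter-Glo luminescence was read. Viability was expressed as percent of the on-plate vehicle control and analysed in Genedata Screener.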

[2] = tested on: MARIMO
In short: as §1

[3] = tested on: MOLM14
In short: as §1

[4] = tested on: OCI-AML2
In short: as §1

SMILES	cell viability ([1]; SRSF2 genotype: SRSF2 P95H/wt)	cell viability ([1]; SRSF2 genotype: SRSF2 wt/wt)	cell viability ([2]; SRSF2 genotype: SRSF2 P95H/wt)	cell viability ([2]; SRSF2 genotype: SRSF2 wt/wt)	cell viability ([3]; SRSF2 genotype: SRSF2 P95H/wt)	cell viability ([3]; SRSF2 genotype: SRSF2 wt/wt)	cell viability ([4]; SRSF2 genotype: P95H/wt)	cell viability ([4]; SRSF2 genotype: wt/wt)
COc1cccc(-c2cc(F)ccc2C2Cc3nc(N)nc(C)c3C(=O)N2)n1 (centres undefined)	21.2% and 27.1%	24%	29.6%	24.7%	1.82%	3%	15.3%	19.9%
CC(NC(=O)c1ccccc1/N=C/c1c(O)ccc2ccccc12)c1ccccc1 (centres undefined) [Sirtinol]	93% and 101%	103%	102%	98.7%	94.7%	101%	103%	102%
C/C=C/c1ccc(OC)cc1 [Trans-Anethole]	107% and 99.3%	97.3%	103%	102%	103%	103%	92%	116%
Nc1ccc(S(N)(=O)=O)cc1 [Sulfanilamide]	99.1% and 101%	98.9%	102%	107%	96.2%	102%	102%	110%
OCCn1cc(-c2ccc3c(c2)CC/C3=N\O)c(-c2ccncc2)n1	110%	111%	85%	73%	89.8%	94%	94.4%	80.8%
CCOC(=O)O[C@]1(C(=O)OCCl)CC[C@H]2[C@@H]3CCC4=CC(=O)C=C[C@]4(C)[C@H]3[C@@H](O)C[C@@]21C [Loteprednol etabonate]	93.6% and 104%	98%	92.1%	98.5%	96.3%	97.2%	111%	114%
C=C1C[C@@]23CC[C@H]4[C@@](C)(CCC[C@@]4(C)C(=O)O)[C@@H]2CC[C@]1(O[C@@H]1O[C@@H](CO)[C@@H](O)[C@H](O)[C@@H]1O[C@@H]1O[C@@H](CO)[C@@H](O)[C@H](O)[C@@H]1O)C3 [Steviolbioside]	111% and 108%	107%	114%	99.5%	118%	110%	104%	103%
C/C(=C\C(=O)OCCCCCCCCC(=O)O)C[C@@H]1OC[C@H](C[C@@H]2O[C@H]2[C@@H](C)[C@H](C)O)[C@@H](O)[C@H]1O [Mupirocin]	98.8% and 99.8%	101%	103%	103%	97.7%	103%	100%	92%
COc1ccc(C(NC(=O)c2cnc(-c3cccnn3)[nH]c2=O)c2ccc(OC)cc2)cc1	115% and 108%	111%	99%	99.6%	104%	104%	106%	113%
COc1ccc2cc3[n+](cc2c1OC)CCc1cc2c(cc1-3)OCO2 [Berberine Sulfate]	62.4% and 69.2%	72.4%	66.7%	59.5%	71%	75.3%	49.8%	46.2%
NNC(=O)c1ccncc1.Nc1ccc(C(=O)O)c(O)c1 [pasiniazid]	109% and 113%	114%	106%	106%	101%	108%	119%	93.9%
COc1cc(OC)cc(N(CCNC(C)C)c2ccc3ncc(-c4cnn(C)c4)nc3c2)c1	5.81% and 13.7%	12.4%	50.6%	54.4%	34.8%	34.9%	24.7%	31.9%
Cc1cccc(C)c1OCC(=O)N[C@@H](Cc1ccccc1)[C@@H](O)C[C@H](Cc1ccccc1)NC(=O)[C@H](C(C)C)N1CCCNC1=O [Lopinavir (ABT-378)]	85.5% and 94.8%	86.7%	97.4%	98.2%	92.2%	102%	97.3%	92.2%
CCN(c1cc(-c2ccc(CN3CCOCC3)cc2)cc(C(=O)NCc2c(C)cc(C)[nH]c2=O)c1C)C1CCOCC1 [Tazemetostat (EPZ-6438)]	92.9% and 95%	94.2%	93.3%	102%	89.5%	93.3%	105%	99.6%
COC(=O)CC[C@H](NC(=O)[C@H](CC(=O)OC)NC(=O)OCc1ccccc1)C(=O)N[C@H](C(=O)N[C@@H](CC(=O)OC)C(=O)CF)C(C)C	101% and 95.3%	93.7%	99.4%	104%	100%	97.3%	98.4%	103%
CC(C)=CCCC(C)(O)C1CCC2(C)C1C(O)CC1C3(C)CCC(OC4OC(CO)C(O)C(O)C4OC4OC(CO)C(O)C(O)C4O)C(C)(C)C3CCC12C [(20R)Ginsenoside Rg3]	105% and 103%	99.1%	107%	122%	108%	109%	105%	128%
CCOC(=O)c1ccc(N)cc1 [Benzocaine]	92% and 83.9%	94.2%	84%	91.7%	87.9%	92.4%	91.4%	94.6%
CC(C)=CCC[C@](C)(O[C@@H]1O[C@H](CO[C@@H]2O[C@H](CO)[C@@H](O)[C@H](O)[C@H]2O)[C@@H](O)[C@H](O)[C@H]1O)[C@H]1CC[C@]2(C)[C@@H]1[C@H](O)C[C@@H]1[C@@]3(C)CC[C@H](O[C@@H]4O[C@H](CO)[C@@H](O)[C@H](O)[C@H]4O[C@@H]4O[C@H](CO)[C@@H](O)[C@H](O)[C@H]4O)C(C)(C)[C@@H]3CC[C@]12C [Ginsenoside Rb1]	103% and 102%	105%	103%	112%	103%	102%	101%	111%
